# Reference: PubChem BioAssay (NCI)
# The panel holds about 83,000 compounds, 20% with a hit somewhere; the sample as a whole holds those more often.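 Cell lines were cultured in 96-well plates, exposed to a single compound concentration, and assessed for percent growth 48 hours later.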 Activity calls are given as the source filed them. The calls were made as follows: active = growth percent below 10; inactive = the rest.
# Legend:
# Experiment in all cases: NCI-60 one-dose screen, 48 h (100 = growth as untreated, 0 = no growth, -100 = all killed)
# Settings in all cases: 10 µM unless noted
# [1] = system: DU-145 prostate
# [2] = system: K-562 leukemia
# [3] = system: MALME-3M melanoma
# [4] = system: MDA-MB-231 breast
# [5] = system: RXF 393 renal
# [6] = system: SF-268 CNS
# [7] = system: SF-295 CNS
# [8] = system: SF-539 CNS
# [9] = system: UACC-257 melanoma
# [10] = system: M14 melanoma
# [11] = system: HCT-15 colon
# [12] = system: HT29 colon
# [13] = system: SNB-75 CNS
# [14] = system: SNB-19 CNS
# [15] = system: U251 CNS
# [16] = system: PC-3 prostate
# [17] = system: SK-MEL-5 melanoma
# [18] = system: UACC-62 melanoma
# [19] = system: SK-MEL-28 melanoma
Structure (SMILES),growth [1],growth [2],growth [3],growth [4],growth [5],growth [6],growth [7],growth [8],growth [9],growth [10],growth [11],growth [12],growth [13],growth [14],growth [15],growth [16],growth [17],growth [18],growth [19]
CC(=O)O[C@H]1CC[C@]2(C)[C@H]3CC=C4[C@@H]5[C@H](C)[C@@H](C)CC[C@]5(C(=O)NCCNCCNCCN)CC[C@@]4(C)[C@]3(C)CC[C@H]2C1(C)C,89.8% (inactive),12% (inactive),59.3% (inactive),78% (inactive),82.7% (inactive),84.1% (inactive),101% (inactive),84.4% (inactive),98% (inactive),88.1% (inactive),63.3% (inactive),42.5% (inactive),70.8% (inactive),82.6% (inactive),70.1% (inactive),57.7% (inactive),96.3% (inactive),91.7% (inactive),90.1% (inactive)
C=C(C)[C@@H]1CC[C@]2(C(=O)N3CCCNCC3)CC[C@]3(C)[C@H](CC[C@@H]4[C@@]5(C)CCC(=O)C(C)(C)[C@@H]5CC[C@]43C)[C@@H]12,93.6% (inactive),78.4% (inactive),99.3% (inactive),88.7% (inactive),81.9% (inactive),84.9% (inactive),104% (inactive),99.9% (inactive),98.4% (inactive),100% (inactive),84.1% (inactive),61% (inactive),56.9% (inactive),91.2% (inactive),78% (inactive),78.3% (inactive),94.1% (inactive),99.1% (inactive),103% (inactive)
CC(C)(C)c1[nH]nc2c1C(c1cc3ccccc3[nH]c1=O)Nc1cc(C(=O)OCc3ccccc3)ccc1N2 (configuration not stated),65% (inactive),17.1% (inactive),58.7% (inactive),63.3% (inactive),59.7% (inactive),58.9% (inactive),30.3% (inactive),66.1% (inactive),69.7% (inactive),55.6% (inactive),55.3% (inactive),62.1% (inactive),71.7% (inactive),61.7% (inactive),51.6% (inactive),41.4% (inactive),39.3% (inactive),49.1% (inactive),77.2% (inactive)
COc1ccccc1-n1cnc(N)c1C(=O)c1cc(OC)c(OC)c(OC)c1,73.9% (inactive),22% (inactive),50.1% (inactive),64.8% (inactive),33% (inactive),38.5% (inactive),24.9% (inactive),35.6% (inactive),59.8% (inactive),44.5% (inactive),35.5% (inactive),11.7% (inactive),8.36% (active),55.1% (inactive),36.8% (inactive),50.2% (inactive),28.5% (inactive),29.1% (inactive),51.5% (inactive)
CC(c1ccccc1)N1C(=O)C(C2SC(=S)N(C(C)c3ccccc3)C2=O)SC1=S (configuration not stated),95.1% (inactive),57.9% (inactive),69.9% (inactive),73.4% (inactive),85.6% (inactive),92.2% (inactive),98.6% (inactive),50.6% (inactive),81.7% (inactive),69.8% (inactive),54.9% (inactive),72.5% (inactive),89% (inactive),78.6% (inactive),85% (inactive),84.7% (inactive),99.3% (inactive),77.7% (inactive),86.6% (inactive)
CC[C@H](CC[C@@H](C)[C@H]1CC[C@H]2[C@@H]3/C(=C/c4cccnc4)C(=O)C4=CC(=O)CC[C@]4(C)[C@H]3CC[C@]12C)C(C)C,103% (inactive),76.4% (inactive),97.6% (inactive),95.2% (inactive),91.2% (inactive),103% (inactive),86.5% (inactive),105% (inactive),87.8% (inactive),88% (inactive),78.9% (inactive),81.4% (inactive),110% (inactive),88.6% (inactive),0.689% (active),66.7% (inactive),79.8% (inactive),76.6% (inactive),75.7% (inactive)
C=C(C)[C@@H]1CC[C@]2(c3nnc(-c4ccncc4)o3)CC[C@]3(C)[C@H](CC[C@@H]4[C@@]5(C)CCC(=O)NC(C)(C)[C@@H]5CC[C@]43C)[C@@H]12,108% (inactive),80.5% (inactive),101% (inactive),89.8% (inactive),97.9% (inactive),89.5% (inactive),99.4% (inactive),96.9% (inactive),97.9% (inactive),99% (inactive),100% (inactive),99.6% (inactive),93.7% (inactive),92.5% (inactive),96% (inactive),69.5% (inactive),90.1% (inactive),79.7% (inactive),109% (inactive)
COc1cc(/C=N/NC(=S)NNC(=S)NC2CCCCC2)cc(OC)c1OC,92.5% (inactive),88.6% (inactive),95.2% (inactive),77.2% (inactive),95.6% (inactive),102% (inactive),98.7% (inactive),94.8% (inactive),107% (inactive),95.2% (inactive),91.9% (inactive),108% (inactive),91.5% (inactive),98.3% (inactive),100% (inactive),81.3% (inactive),92.5% (inactive),85.8% (inactive),99% (inactive)
COc1ccc(CCN2C(=O)C(C)(C)SC2=S)cc1OC,98.8% (inactive),100% (inactive),96.2% (inactive),97.5% (inactive),109% (inactive),94.7% (inactive),96.8% (inactive),105% (inactive),98.9% (inactive),98.4% (inactive),101% (inactive),105% (inactive),76.8% (inactive),96.4% (inactive),100% (inactive),98.4% (inactive),99.5% (inactive),92.7% (inactive),102% (inactive)
CN(C)c1cccc2[nH]c(-c3[nH]ncc3Nc3ccnc(N)n3)nc12,-5.08% (active),3.38% (active),-79% (active),-18.8% (active),-86.3% (active),-25.3% (active),-41.5% (active),-83.8% (active),-65.8% (active),-79.9% (active),-17.1% (active),0.0531% (active),-68.7% (active),-3.76% (active),-50.1% (active),5.95% (active),-98.9% (active),-85.1% (active),-57.3% (active)
COc1ccc(NC(=O)c2ccc3c(c2)nc(-c2cc4ccccc4[nH]c2=O)n3-c2cc(C(C)(C)C)[nH]n2)cc1,103% (inactive),82.4% (inactive),101% (inactive),98.2% (inactive),77.3% (inactive),79.3% (inactive),89.9% (inactive),94.9% (inactive),97.7% (inactive),96.1% (inactive),95.5% (inactive),106% (inactive),76.2% (inactive),75.4% (inactive),85.6% (inactive),79.1% (inactive),84% (inactive),85.6% (inactive),93.2% (inactive)
N=C(N)c1ccc(S(N)(=O)=O)cc1,104% (inactive),106% (inactive),87.6% (inactive),110% (inactive),66.7% (inactive),96.1% (inactive),98.8% (inactive),129% (inactive),93% (inactive),94.7% (inactive),104% (inactive),105% (inactive),96.1% (inactive),99.1% (inactive),99.4% (inactive),98.4% (inactive),95.3% (inactive),99.2% (inactive),104% (inactive)
CC(=O)Cc1nsc(NC(=O)c2ccoc2COc2ccccc2)n1,106% (inactive),90.6% (inactive),96.8% (inactive),95% (inactive),113% (inactive),96.3% (inactive),98.6% (inactive),91.6% (inactive),93.2% (inactive),95.4% (inactive),105% (inactive),107% (inactive),99.4% (inactive),93.6% (inactive),96.5% (inactive),89.9% (inactive),101% (inactive),93% (inactive),103% (inactive)
